Compounds with a hit are over-represented: about 11% of the library has one in this group of screens.
PNC inhibitor – High Content Assay for Compounds that inhibit the Assembly of the Perinucleolar Compartment. PC3M PTB-GFP, PNC prevalence imaging, 16 h; hits give low values. activity change (PNC), negative = inhibition, % at 10 µM. 140,000 tested, 3.1% active;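 active = readout at or below -70, meaning at least 70% loss of cells showing the perinucleolar compartment, a nuclear body marking cancer cells; inconclusive = readout between -30 and a set limit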;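 note: plate controls were DMSO wells for no effect and camptothecin positive control wells for full effect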
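Read-out is percentage of cells bearing a perinucleolar compartment, from automated 20x imaging of fixed, Hoechst-stained PC3M PTB-GFP cells. Cells were seeded 4 h, then exposed 16 h to compound (23 nl of library stock) in duplicate plates.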
HTT cytoprotect – qHTS Multiplex Assay to Identify Dual Action Probes in a Cell Model of Huntington: Cytoprotection (ATP); PC12 HTT-Q103 induced, cytoprotection, ATP luminescence, 40 h; Potency, µM (doses to about 56.4 µM), inactives show cytoprotection (ATP increase), most hits filed as activators; 230,000 tested, 0.14% active; AID 1471, 2008; note: potency is the fitted concentration of half-maximal effect; % of control where 0% means no effect; nearly all actives have a fitted effect of over 45% in size
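Huntington model: PC12 line, ecdysone-inducible HTTQ103 exon1–GFP, tebufenozide 100 nM. Test articles in a dose series. Endpoint luminescence from cellular ATP.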
CBFb RUNX1 block – qHTS Assay for Compounds Blocking the Interaction Between CBF-beta and RUNX1 for the Treatment of Acute Myeloid Leukemia. AlphaScreen CBFb-His/RUNX1-biotin binding, biochemical. Potency, µM (top dose mostly 59.8 µM), without a hit: at the top dose activity, negative = inhibition, actives largely listed as inhibitors. 230,000 tested, under 10 active. AID 1477, 2009; note: % of control where 0% means no effect
Target sequence (Q01196 whole entry, looked up): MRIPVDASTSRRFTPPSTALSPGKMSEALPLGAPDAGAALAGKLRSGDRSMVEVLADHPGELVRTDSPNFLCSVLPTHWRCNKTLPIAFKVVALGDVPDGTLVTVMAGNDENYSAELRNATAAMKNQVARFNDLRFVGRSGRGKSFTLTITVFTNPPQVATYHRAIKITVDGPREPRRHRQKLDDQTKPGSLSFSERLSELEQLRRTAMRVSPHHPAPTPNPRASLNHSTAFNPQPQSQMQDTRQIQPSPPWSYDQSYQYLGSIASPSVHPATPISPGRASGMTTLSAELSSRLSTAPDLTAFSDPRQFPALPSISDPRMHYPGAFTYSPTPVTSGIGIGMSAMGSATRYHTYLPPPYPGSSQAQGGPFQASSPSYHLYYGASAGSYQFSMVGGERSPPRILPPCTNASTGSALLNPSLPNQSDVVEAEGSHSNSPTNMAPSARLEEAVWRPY
Target sequence (Q13951 whole entry, looked up): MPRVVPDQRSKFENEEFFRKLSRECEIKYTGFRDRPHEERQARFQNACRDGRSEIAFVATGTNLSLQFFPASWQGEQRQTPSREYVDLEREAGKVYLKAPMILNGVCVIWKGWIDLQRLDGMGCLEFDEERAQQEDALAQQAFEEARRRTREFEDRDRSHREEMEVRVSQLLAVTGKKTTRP
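Proteins preincubated together for 20 min at RT before compound addition; 15 min later, nickel and streptavidin beads were added and left 90 min prior to AlphaScreen measurement.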
HTT aggregate – qHTS Multiplex Assay to Identify Dual Action Probes in a Cell Model of Huntington: Aggregate Formation (GFP). PC12 HttQ103-GFP aggregates, Acumen cytometry, 40 h. Potency, µM (highest dose often 46.1 µM), inactives show at the highest dose activity change, negative = inhibition, usual class: inhibitors. 220,000 tested, 1.1% active. AID 1688, 2009; note: potency is the fitted concentration of half-maximal effect; % is set by controls: 0 for no effect and ±100 for the full control effect; nearly all actives have a fitted effect of over 60% in size
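Using laser scanning cytometry, GFP-positive aggregates were counted after lysis of PC12 cells induced with 100 nM tebufenozide to express HTT exon 1 Q103–GFP. Compounds were tested in titration.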
HPGD block – qHTS Assay for Inhibitors of HPGD (15-Hydroxyprostaglandin Dehydrogenase); 15-hydroxyprostaglandin dehydrogenase [NAD(+)] (Homo sapiens), P15428; purified HPGD, NADH fluorescence kinetic, PGE2 substrate; Potency, µM, without a hit: at the top dose activity change, negative = inhibition, hits mostly inhibitors; 150,000 tested, 4.3% active; AID 894, 2007; active = well fitted inhibition curve with a large enough effect, not every such curve was filed as active; inconclusive = small, poorly fitted or top-dose-only effect, or another doubt; inactive = no such curve, though single readings can be large or run the other way; note: potency is the fitted concentration of half-maximal effect; % is set by controls: 0 for no effect and ±100 for the full control effect
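20 nM HPGD preincubated 15 min at room temperature with compound in 50 mM Tris-HCl pH 8, 0.01% Tween 20. Started with 1 mM NAD+ and 30 uM prostaglandin E2; NADH fluorescence (360/450 nm) read 5 times over 30-s intervals, last minus first.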
ALDH1A1 block – qHTS Assay for Inhibitors of Aldehyde Dehydrogenase 1 (ALDH1A1); Aldehyde dehydrogenase 1A1 (Homo sapiens), P00352; Purified ALDH1A1, NADH fluorescence, propionaldehyde substrate; Potency, µM (series often up to 75.3 µM), without a hit: top-dose activity, negative = inhibition, hits mostly inhibitors; 220,000 tested, 7.3% active; active = well fitted inhibition curve with a large enough effect, not every such curve was filed as active; inconclusive = small, poorly fitted or top-dose-only effect, or another doubt; inactive = no such curve, though single readings can be large or run the other way;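 note: potency is the fitted concentration of half-maximal effect; plate controls were no enzyme wells and a reference inhibitor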
* marks the source's active call; other numbers are inactive results; ? = inconclusive; . = no result shown; [ ] = dose if it differs, or a comment. Unless noted, calls come from the whole dose curve; as a rule, active = well fitted curve in the direction sought with a large enough effect; inconclusive = small, poorly fitted or top-dose-only effect, or another doubt; inactive = no such curve, though single readings can be large; an effect the other way counts as inactive or inconclusive.

SMILES | PNC inhibitor | HTT cytoprotect | CBFb RUNX1 block | HTT aggregate | HPGD block | ALDH1A1 block
Cc1nc(=S)c2ccccc2[nH]1 | -29.1 | 0.5% | -11.0% | 0.3% | -15.0% | 7.08µM*
O=C1CC(N2CCN(c3ccc(O)cc3)CC2)C(=O)N1c1ccc2c(c1)OCO2 (configuration not stated) | . | -45.1% | -1.6% | 6.8%[9.22 µM] | . | ?
O=C(NNc1ccc([N+](=O)[O-])cc1)C1CC1c1ccccc1 (configuration not stated) | 23.4 | . | -8.3% | 5.4% | 25.1µM* | 10µM*
CCOC(=O)c1c(NC(=O)CSc2nnc(-c3cccc(C)c3)n2CC)sc(C(C)=O)c1C | 34.6 | 8.2% | -1.0% | -27.6% | 15.8µM* | 4.8%
Cc1nn2c(N)c(C#N)cnc2c1-c1ccccc1 | -81.8* | 11.9%[1.9 µM] | 8.7% | -19.2% | -4.3% | -2.2%
COc1cc(OC)c(NC(=O)CCc2nc(-c3cccs3)no2)cc1Cl | 24.9 | 0.9%[10 µM] | -4.6% | -12.4% | -0.1% | -4.7%
O=C1CC(c2ccco2)CC(O)=C1C=NCCN1CCNCC1 (configuration not stated) | -29.7 | -1.0% | 12.4% | -15.2% | -16.5% | 12.6µM*
CC(=O)c1c(C)cc(C)c(CSc2nc(C)cc(=O)[nH]2)c1C | -111.6* | -9.3%[10 µM] | 2.7% | 7.1% | ? | -14.5%
CNC(=O)C1(CC(C)C)C=CCN1C(=O)c1ccccc1 (configuration not stated) | . | 6.4% | -2.6% | . | -9.6% | -0.5%
COC(=O)C(NC(=O)c1ccc(C)cc1)(Nc1cccc(C)n1)C(F)(F)F (configuration not stated) | -100.0* | 5.5%[10 µM] | 1.2% | 2.8% | -12.7% | 2.3%
Cc1cccc(NC(=O)c2ccccc2OCC(=O)N2CCCC2)c1C | . | -13.3% | 2.6% | -5.1% | . | -9.9%
C=CCOC(=O)N[C@@H](c1cccs1)C(C(C)=O)C(C)=O | . | -39.7% | -6.6% | . | -4.0% | 1.1%
Cc1ccc(NC(=O)CSc2ncn(-c3ccccc3)n2)cc1C | 29.0 | 2.3%[10 µM] | 3.6% | -2.0% | -5.7% | 7.0%
Cc1ccc(NC(=O)CN2C(=O)/C(=C3\SC(=S)N(C4CCS(=O)(=O)C4)C3=O)c3ccccc32)cc1 (configuration not stated) | 44.7 | 15.1%[10 µM] | -4.3% | 0.9% | -7.0% | 1.41µM*
CC(C)C[C@H](NC(=O)CNC(=O)[C@H](CCC(N)=O)NC(=O)[C@H](CC(C)C)NC(=O)[C@H](CC(C)C)NC(=O)[C@H](CCCNC(=N)N)NC(=O)[C@H](CCC(N)=O)NC(=O)[C@H](CC(C)C)NC(=O)[C@H](CCCNC(=N)N)NC(=O)[C@H](C)NC(=O)CNC(=O)[C@H](CCC(=O)O)NC(=O)[C@H](CCCNC(=N)N)NC(=O)[C@H](CC(C)C)NC(=O)[C@H](CCCNC(=N)N)NC(=O)[C@H](CO)NC(=O)[C@H](CC(C)C)NC(=O)[C@H](CCC(=O)O)NC(=O)[C@H](CO)NC(=O)[C@@H](NC(=O)[C@H](Cc1ccccc1)NC(=O)[C@@H](NC(=O)CNC(=O)[C@H](CC(=O)O)NC(=O)[C@H](CO)NC(=O)[C@@H](N)Cc1cnc[nH]1)[C@@H](C)O)[C@@H](C)O)C(=O)N[C@H](C(N)=O)C(C)C | . | . | 20.0% | . | . | .
CCSc1nnc(NC(=O)CSc2nc3c(c(=O)n2CCOC)SC(C)C3)s1 (configuration not stated) | . | -5.2%[10 µM] | -5.2% | 5.2%[9.22 µM] | . | .
CCCCCn1c(=NC(C)=O)c(C#N)cc2c(=O)n3cccc(C)c3nc21 | . | -1.3%[0.074 µM] | . | . | . | .
CCNc1nc2ccccc2[nH]1 | -108.9* | -38.0% | 2.4% | 1.5% | -10.1% | 5.5%
Cc1cc(N2CCCC2)nc(SCC(=O)c2ccccc2)n1 | 316.7 | 5.0%[10 µM] | -0.4% | -15.2% | -8.1% | -4.3%
CC1CCN(C(=S)c2ccc3c(c2)OCO3)CC1 | 8.3 | -14.8% | 1.2% | -13.4% | 28.2µM* | ?
Cc1ccc(/C=C/C(=O)N2CCN(Cc3ccccc3)CC2)o1 | 20.6 | -30.0%[0.074 µM] | -9.9% | ? | -25.9% | 8.91µM*
CC(=O)N=Cc1c(C)c(C#N)c(=O)n(C)c1O | . | -27.5% | -10.0% | -24.9% | . | -3.3%
Cc1cc(Cn2cnc3c2C[C@@H](C(=O)O)N(C(=O)C(c2ccccc2)c2ccccc2)C3)ccc1N(C)C | . | 0.7% | 16.7%[21.7 µM] | . | -7.5% | ?
CCc1ccc(C2=NN(CCC(=O)NCc3cccs3)C(=O)CC2)cc1 | . | 8.2% | 2.0% | -13.6% | . | ?
Cc1ccc2occ(C(c3nnnn3C3CCCC3)N3CCN(C(=O)c4ccco4)CC3)c(=O)c2c1 (configuration not stated) | 22.4 | -17.1% | -4.0% | 19.9% | -5.0% | 1.12µM*
CCCN1C(=O)SC(CC(=O)Nc2cccc3ccccc23)C1=O (configuration not stated) | -24.5 | -15.4%[10 µM] | 2.3% | ? | -4.6% | 22.4µM*
CCCOC(=O)c1ccc(NC(=O)C2C3C=CC(O3)C2C(=O)O)cc1 (configuration not stated) | 25.5 | -30.5% | 2.5% | ? | ? | 1.78µM*
CN1CCN(c2ncc3nc(-c4cccc(C#N)c4)c(=O)n(CCC#N)c3n2)CC1 | . | -34.0% | . | . | . | ?
COc1cccc(N2C(=O)CC(N3CCC(C(N)=O)(N4CCCCC4)CC3)C2=O)c1 (configuration not stated) | 16.5 | -4.6%[10 µM] | 1.6% | -23.4% | -17.9% | 10µM*

Assay outcomes as filed in PubChem.
